The values that follow come from PubChem BioAssay AID1942 (Johns Hopkins Ion Channel Center, 2009).

Among all 2,400 compounds or so, about 580 (24%) were called active.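 The calls were made as follows: active = activity change at or above the mean plus 3 SD of buffer wells without dofetilide, per plate; inactive = the rest.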 Only a sample is shown.

The target in this assay is Potassium voltage-gated channel subfamily KQT member 2 (Rattus norvegicus) (UniProt O88943). Put plainly: rat KCNQ2 channel activation by compounds alone, confirmation, counter-screen for hERG block protector project, cell-based, CHO, FluxOR thallium flux (AID 1942).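 Also: normalized value minus buffer-control mean plus three SD of buffer wells.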 The settings on record: CHO-KCNQ2 cells, FluxOR thallium flux fluorescence; at 10 µM; hits give high values. On the technique in general: The purpose of a counterscreen is to sort out artefacts and off-target activity.
Sequence of Potassium voltage-gated channel subfamily KQT member 2 (Rattus norvegicus) (O88943 whole entry, looked up): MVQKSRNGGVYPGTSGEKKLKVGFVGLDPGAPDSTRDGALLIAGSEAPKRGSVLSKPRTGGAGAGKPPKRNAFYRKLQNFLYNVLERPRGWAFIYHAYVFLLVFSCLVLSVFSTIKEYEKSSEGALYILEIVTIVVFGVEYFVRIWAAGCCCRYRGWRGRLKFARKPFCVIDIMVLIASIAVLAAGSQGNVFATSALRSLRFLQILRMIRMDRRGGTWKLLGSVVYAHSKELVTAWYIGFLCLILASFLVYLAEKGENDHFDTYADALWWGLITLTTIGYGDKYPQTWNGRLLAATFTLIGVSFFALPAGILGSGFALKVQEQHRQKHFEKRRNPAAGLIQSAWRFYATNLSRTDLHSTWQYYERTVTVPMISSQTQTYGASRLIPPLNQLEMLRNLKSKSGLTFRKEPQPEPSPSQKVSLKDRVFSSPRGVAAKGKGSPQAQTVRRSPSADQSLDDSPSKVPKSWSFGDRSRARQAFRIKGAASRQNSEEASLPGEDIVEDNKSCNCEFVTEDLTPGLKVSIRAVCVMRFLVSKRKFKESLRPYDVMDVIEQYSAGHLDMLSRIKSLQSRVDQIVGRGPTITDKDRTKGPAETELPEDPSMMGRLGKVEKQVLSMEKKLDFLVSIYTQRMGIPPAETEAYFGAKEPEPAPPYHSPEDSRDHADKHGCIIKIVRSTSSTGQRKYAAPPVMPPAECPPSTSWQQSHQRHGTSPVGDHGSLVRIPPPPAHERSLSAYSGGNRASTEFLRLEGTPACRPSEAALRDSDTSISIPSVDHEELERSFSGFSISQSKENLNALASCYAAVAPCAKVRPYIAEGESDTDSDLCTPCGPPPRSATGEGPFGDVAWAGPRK
With `CCc1ccccc1N(CC(=O)NC(C)c1ccccc1)S(C)(=O)=O` (stereo not drawn), the activity change, less the hit threshold was -20.5% (inactive).

In the case of `O=C(COC(=O)c1cccs1)NCCN1C(=O)CSC1=O`, the activity change, less the hit threshold is -22% (inactive).

For `CCC1(c2ccc(Cl)cc2)NC(=S)N(c2ccccc2)N1` (stereo not drawn), the activity change, less the hit threshold is 84.8% (active).

Take `O=c1c2cc(Cl)ccc2nc(-c2ccccc2)n1O`: the activity change, less the hit threshold was 27.1% (active).

Turning to `O=C(NC(=S)Nc1nc(-c2ccccc2)cs1)c1cncc(Br)c1`, the activity change, less the hit threshold was -12.3% (inactive).

`COC(=O)c1cc(-c2ccc(C)cc2)n[nH]1`: the activity change, less the hit threshold was -3.5% (inactive).

As for `COc1ccc(-c2cc(C(=O)N3CCCC3)no2)cc1`, the activity change, less the hit threshold was -9% (inactive).

As for `CC(C)NC(=O)Nc1n[nH]c(Nc2ccc(Cl)cc2)n1`, the activity change, less the hit threshold is 13.2% (active).

As for `COc1ccc(Cl)cc1C(=O)NNC(=S)NC(=O)/C=C/c1ccco1`, the activity change, less the hit threshold is -17% (inactive).

Take `COc1cccc(NC(=O)c2nn(-c3ccc(OC)cc3OC)c(=O)c3ccccc23)c1`: the activity change, less the hit threshold is -13.8% (inactive).

On to `C=Cc1ccc(Cn2c(=O)n(CCCOC)c(=O)c3sccc32)cc1`, for which the activity change, less the hit threshold is -28.9% (inactive).

Consider `Cc1ccccc1-n1c(SCC(=O)N(C)C2CCS(=O)(=O)C2)nnc1-c1ccncc1` (stereo not drawn), for which the activity change, less the hit threshold is -7.7% (inactive).

For `N=C1SCC(=O)N1c1ncc(Cc2ccccc2Cl)s1`, the activity change, less the hit threshold was -20.8% (inactive).

With `O=c1c2ccccc2[nH]c(=S)n1CCC1=CCCCC1`, the activity change, less the hit threshold is 18% (active).

Regarding `CN(C(=O)c1cnccn1)c1nnc(-c2cnccn2)s1`, the activity change, less the hit threshold is -25.3% (inactive).

In the case of `CCCN(C(=O)c1ccco1)c1nnc(-c2ccncc2)s1`, the activity change, less the hit threshold is -7.4% (inactive).

Turning to `Cc1cccc(/N=C/c2sc3ccccc3c2O)n1`, the activity change, less the hit threshold was -11.6% (inactive).

With `N#Cc1c(-c2ccc(Cl)cc2)cc(-c2cccs2)nc1SCC(=O)O`, the activity change, less the hit threshold was -24.7% (inactive).

As for `COc1ccc(-c2csc(NC(=S)NC(=O)c3ccc4ccccc4c3)n2)cc1OC`, the activity change, less the hit threshold was -11.9% (inactive).

For the compound `COc1ccc(N2CCN(C(=S)NC(=O)c3cccs3)CC2)c([N+](=O)[O-])c1`, the activity change, less the hit threshold was -6.4% (inactive).

With `O=C(Nc1cc(Cl)ccc1O)C1CC(c2ccccc2Cl)=NO1` (stereo not drawn), the activity change, less the hit threshold was -19.1% (inactive).

For the compound `C=CCn1c(O)c(N=NC(=S)Nc2ccc(OC)cc2)c2ccccc21`, the activity change, less the hit threshold was 25% (active).

In the case of `COc1ccccc1C(=O)Nc1ccc(C(=O)N2CCCC2)cc1`, the activity change, less the hit threshold was -7.2% (inactive).

For the compound `CC(=O)N1CCc2cc(S(=O)(=O)N3c4ccccc4CC3C)ccc21` (stereo not drawn), the activity change, less the hit threshold is -13.9% (inactive).

Regarding `COc1ccc(C(=O)NC2CC3CCCC(C2)N3Cc2ccccc2)cc1` (stereo not drawn), the activity change, less the hit threshold was -27.5% (inactive).

For the compound `O=C(COC(=O)c1cc(NS(=O)(=O)c2cccs2)ccc1O)Nc1cc(Cl)ccc1Cl`, the activity change, less the hit threshold was -5.6% (inactive).

As to `COc1ccc(N2C(=O)/C(=C/c3cccs3)NC2=S)cc1`, the activity change, less the hit threshold was -15.1% (inactive).

For `Cc1nnc(SCc2cc(=O)oc3cc(O)ccc23)n1Cc1ccccc1`, the activity change, less the hit threshold is -14.7% (inactive).

For the compound `N#Cc1c(NC(=O)c2cc(-n3cnnc3)ccc2Cl)sc2c1CCCC2`, the activity change, less the hit threshold is -10.6% (inactive).

Regarding `COC(=O)c1c(NC(=O)C2CC=CCC2C(=O)O)sc(C)c1C` (stereo not drawn), the activity change, less the hit threshold was -12.3% (inactive).

As for `CSc1ccc(C2NN=C(c3ccccc3)S2)cc1` (stereo not drawn), the activity change, less the hit threshold was -15.8% (inactive).

Regarding `O=c1c2ccc(Cl)cc2[nH]c(=S)n1CCC1=CCCCC1`, the activity change, less the hit threshold was 9.4% (active).

In the case of `O=C(NC(=S)Nc1ccccc1N1CCCC1)c1ccc(-c2cccc([N+](=O)[O-])c2)o1`, the activity change, less the hit threshold was -10.1% (inactive).

Regarding `O=C(O)C1C2CCC(O2)C1C(=O)Nc1ccc(F)c(Cl)c1` (stereo not drawn), the activity change, less the hit threshold was -21% (inactive).

For `C/C(=N\NC(N)=S)c1cccnc1`, the activity change, less the hit threshold is -17.7% (inactive).

`COc1ccc(CCNS(=O)(=O)c2csc(C(N)=O)c2)cc1OC`: the activity change, less the hit threshold is -18.8% (inactive).

Turning to `Fc1ccccc1N1CCN(c2cnc3ccccc3n2)CC1`, the activity change, less the hit threshold was -14.5% (inactive).

`CCOc1ccc2[nH]cc(S(=O)(=O)c3ccc(F)cc3)c(=O)c2c1`: the activity change, less the hit threshold is -19.1% (inactive).

In the case of `CCOc1ccc(NC(=O)CN(C)C(=O)c2c(-c3c(F)cccc3Cl)noc2C)cc1OCC`, the activity change, less the hit threshold is -16.8% (inactive).

Regarding `O=S(=O)(Nc1ccc(Cc2ccncc2)cc1)c1ccc(Cl)c(Cl)c1`, the activity change, less the hit threshold was -20.9% (inactive).

In the case of `CC1CCCCC1NC(=S)NC(=O)c1cccs1` (stereo not drawn), the activity change, less the hit threshold is 27.8% (active).

For the compound `Oc1c(Br)cc(Br)cc1C=Nc1cccc2ncccc12`, the activity change, less the hit threshold was 30.9% (active).

Turning to `CCOC(=O)c1c(NC(=O)CN2CCN(C(=O)c3ccco3)CC2)sc2c1CCCC2`, the activity change, less the hit threshold is 17.6% (active).

On to `COc1ccc(-n2cnc3ccccc3c2=O)c([N+](=O)[O-])c1`, for which the activity change, less the hit threshold was -12.6% (inactive).

For `O=C(NC(=S)N1CCc2ccccc21)c1ccco1`, the activity change, less the hit threshold is 0.6% (active).

For `C=CCNC(=O)c1ccccc1NC(=O)COc1ccc(OC)cc1`, the activity change, less the hit threshold is -11.7% (inactive).

On to `COc1ccc(C(=O)NNC(=O)C(=O)Nc2ccc(C)cc2)cc1`, for which the activity change, less the hit threshold was 22.4% (active).

As for `O=C(NC(=S)N1CCCCCC1)c1ccc(Cl)cc1Cl`, the activity change, less the hit threshold is 7.1% (active).

Consider `Cc1nc2ccccc2n1-c1ccccc1`, for which the activity change, less the hit threshold is -4.2% (inactive).

As for `COc1ccc(S(=O)(=O)n2nc(C)c(S(=O)(=O)N3CCOCC3)c2C)cc1OC`, the activity change, less the hit threshold was -19% (inactive).

For the compound `Cc1ccc(-n2ncc3c2CCCC3NC(=O)c2csnn2)cc1C` (stereo not drawn), the activity change, less the hit threshold is -24.7% (inactive).

Turning to `COc1ccccc1C(=O)Nc1ccnn1C1CCN(C(=O)c2ccoc2C)CC1`, the activity change, less the hit threshold is -12.1% (inactive).

As to `O=C(Cn1c(=O)oc2ccccc21)Nc1ccc(F)c(F)c1`, the activity change, less the hit threshold is -17.1% (inactive).

With `COc1ccc(Cc2c(O)nc(SCC(C)C)[nH]c2=O)cc1`, the activity change, less the hit threshold was -20.7% (inactive).

On to `Cc1ccc(/C(O)=C/C(=O)C(=O)NC23CC4CC(CC(C4)C2)C3)cc1`, for which the activity change, less the hit threshold was 1.2% (active).

Regarding `COc1ccc(C(=O)Nc2ccccc2C(=O)O)cc1Cl`, the activity change, less the hit threshold was -8.6% (inactive).

Consider `CCOC(=O)c1c(NC(=O)/C=C/c2ccco2)sc(C)c1C`, for which the activity change, less the hit threshold is -12% (inactive).

Regarding `S=c1[nH]nc(-c2ccccn2)n1/N=C/c1ccc(-c2ccccc2Br)o1`, the activity change, less the hit threshold was -12.9% (inactive).

As for `Cc1ccccc1NC(=O)CN1C(=O)S/C(=C\c2ccc(-c3cc(C(=O)O)ccc3C)o2)C1=O`, the activity change, less the hit threshold was -10.8% (inactive).

`COCCCNC(=O)CC(NS(=O)(=O)c1ccc(F)cc1)c1ccc(OC)cc1` (stereo not drawn): the activity change, less the hit threshold was -22.5% (inactive).

For the compound `Nc1nc(O)c(N=Nc2ccc(S(N)(=O)=O)cc2)c(=O)[nH]1`, the activity change, less the hit threshold is -16.5% (inactive).

With `Cc1ccc(S(=O)(=O)Nc2c(C)[nH]c(=O)[nH]c2=O)cc1C`, the activity change, less the hit threshold was -17.9% (inactive).

For `O=C(C1CC(=O)N(c2ccc3c(c2)OCCO3)C1)N1CCCC(C(F)(F)F)C1` (stereo not drawn), the activity change, less the hit threshold was -22.3% (inactive).
